This is an account of results in PubChem BioAssay AID454 (Sanford-Burnham Center for Chemical Genomics, 2006).

In all, about 10,000 compounds went through this assay and about 25 (0.2%) were called active.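 Rule for the calls: active = compound among top-ranked inhibitors of TNF-induced VCAM-1 adhesion protein staining, with the hit upheld by image or statistical review; inactive = the rest, including hits rejected on review.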 For the sample, actives were picked, then their nearest neighbours and some compounds at random.

Usually inhibition stands for the percentage by which the read-out fell short of the control.

The experiment can be described thus: suppression of endothelial VCAM-1 upregulation – cell-based, plate reader, pooled HUVEC, TNFa stimulus (AID 454). The conditions noted are these: HUVEC TNFa-induced VCAM-1 surface immunofluorescence; hits give high values,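 compound tested at 5 µM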.
As to `O=C(CN1C(=O)CN=C(c2ccccc2)c2ccccc21)NCc1ccco1`, the inhibition result was “inactive”. Under `Cc1cccc(C2=NCC(=O)N(CC(=O)NCc3ccco3)c3sc4c(c32)CCCC4)c1` stands 78.7% (active); under `CCOc1ccc(C2SCC(=O)Nc3c2c(=O)[nH]n3C2CCCCCC2)cc1` (stereo not given), “inactive”; under `COc1ccc(CCn2c(O)c(C=NCc3cccnc3)c(=O)[nH]c2=O)cc1OC`, “inactive”. Under `O=C(Cn1cc(C(=O)c2ccccc2)c2ccccc21)NCc1ccco1` stands “inactive”.
